Results published in PubChem BioAssay (EPA / NIEHS).
Calls of active or inactive are those of the source. Rule for the calls: active = hit-call score of the fitted dose curve at least 0.9, where 1 is the maximum; inactive = score below 0.9.

read-out: Potassium channel subfamily K member 1 (KCNK1), KCNK1 (gene 3775); experiment: LTEA_HepaRG_KCNK1: Life Technologies and Expression Analysis (LTEA) Assay for Potassium channel subfamily K member 1 (KCNK1) using HepaRG (AID 2283511); conditions: mRNA level, 48 h; actives raise or lower the signal
In short: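 HepaRG, 48 h exposure, 8-pt half-log series top 100 uM, 0.5% DMSO vehicle, duplicates. Readout: KCNK1 transcript by qRT-PCR (Fluidigm array), housekeeping-normalized; bidirectional curve fit relative to DMSO baseline.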

outcome, inactive:
CCCCCCCC(=O)OC
O=C(O)CN(CC(=O)O)CC(=O)O
O=[Si]=O
Cc1ccc(-c2cc(C(F)(F)F)nn2-c2ccc(S(N)(=O)=O)cc2)cc1
CCCCCCCCCCCCCCCCO
O=C1NC(=O)C(c2ccccc2)(c2ccccc2)N1
CC(=O)O

AC50, active:
COc1ccc(OC(F)(F)F)cc1CN[C@H]1CCCN[C@H]1c1ccccc1 79.1 µM

read-out: Keratin 19 (KRT19), KRT19 (gene 3880); experiment: LTEA_HepaRG_KRT19: Life Technologies and Expression Analysis (LTEA) Assay for Keratin 19 (KRT19) using HepaRG (AID 2283512); conditions: mRNA level, 48 h; actives raise or lower the signal
In short: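 KRT19 transcript levels, measured by Fluidigm qRT-PCR against three housekeeping genes, are fitted for gain or loss of signal relative to DMSO. Human HepaRG cells receive test chemicals (top 100 uM, half-log steps, 0.5% DMSO) for 48 hours.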

outcome, inactive:
NC=O
O=C1c2c(O)cccc2Cc2cccc(O)c21
O=C(O)c1cccnc1
CC(=O)[C@@]1(O)CC[C@H]2[C@@H]3CCC4=CC(=O)CC[C@]4(C)[C@H]3CC[C@@]21C
O=Cc1ccccc1C=O
O=C1CCCCC1
CCN(CC)CCOc1ccc(C(=C(Cl)c2ccccc2)c2ccccc2)cc1
N[C@@H](Cc1c[nH]c2ccccc12)C(=O)O
CCCCCCC(CCCCCCCCCCC(=O)OCC(COC(C)=O)OC(C)=O)OC(C)=O (stereo not drawn)
O=C(O)CC(O)(CC(=O)O)C(=O)O
Cc1ccc(C(C)(C)C)c(O)c1
CCOCCOCCO
CC(N)=O
C=CCCCCCCCCCCCC
CC(C)c1cccc(C(C)C)c1NC(=O)NS(=O)(=O)c1cc(C(C)(C)O)co1
CCCCOC(=O)CCCCC(=O)OCCCC
CC(C)(O)c1ccc(CNC(=O)c2cccnc2Oc2ccc(F)cc2)cc1
Cc1c(C)c2c(c(C)c1O)CCC(C)(COc1ccc(CC3SC(=O)NC3=O)cc1)O2 (stereo not drawn)
CCCCCCCC(=O)OC
O=C(O)CN(CC(=O)O)CC(=O)O
O=[Si]=O
COc1ccc(OC(F)(F)F)cc1CN[C@H]1CCCN[C@H]1c1ccccc1
Cc1ccc(-c2cc(C(F)(F)F)nn2-c2ccc(S(N)(=O)=O)cc2)cc1
CCCCCCCCCCCCCCCCO
O=C1NC(=O)C(c2ccccc2)(c2ccccc2)N1
CC(=O)O

AC50, active:
CCc1nc(N)nc(N)c1-c1ccc(Cl)cc1 75.5 µM
CN(C)C(=O)NC1(c2ccccc2)CCN(CCC[C@]2(c3ccc(Cl)c(Cl)c3)CCCN(C(=O)c3ccccc3)C2)CC1 20.7 µM
CCc1cc(C2=C(C(=O)O)N(c3ccccc3C(F)(F)F)S(=O)(=O)c3ccccc32)cc2c1OCO2 9.92 µM
CSc1ccc(Oc2ccc(S(N)(=O)=O)cc2CN(C)C)cc1C 50 µM

read-out: JUN Transcription Factor, JUN (gene 3725); experiment: LTEA_HepaRG_JUN: Life Technologies and Expression Analysis (LTEA) Assay for JUN Transcription Factor using HepaRG (AID 2283513); conditions: mRNA level, 48 h; actives raise or lower the signal
In short: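 HepaRG, 48 h exposure, 8-pt half-log series top 100 uM, 0.5% DMSO, duplicate. JUN mRNA by qRT-PCR (Fluidigm), housekeeping-normalized (ACTB/GAPDH/POLR2A); bidirectional curve fit vs DMSO baseline.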

outcome, inactive:
NC=O
O=C1c2c(O)cccc2Cc2cccc(O)c21
O=C(O)c1cccnc1
CC(=O)[C@@]1(O)CC[C@H]2[C@@H]3CCC4=CC(=O)CC[C@]4(C)[C@H]3CC[C@@]21C
CCc1nc(N)nc(N)c1-c1ccc(Cl)cc1
O=Cc1ccccc1C=O
O=C1CCCCC1
N[C@@H](Cc1c[nH]c2ccccc12)C(=O)O
CCCCCCC(CCCCCCCCCCC(=O)OCC(COC(C)=O)OC(C)=O)OC(C)=O (stereo not drawn)
O=C(O)CC(O)(CC(=O)O)C(=O)O
Cc1ccc(C(C)(C)C)c(O)c1
CCc1cc(C2=C(C(=O)O)N(c3ccccc3C(F)(F)F)S(=O)(=O)c3ccccc32)cc2c1OCO2
CCOCCOCCO
CC(N)=O
C=CCCCCCCCCCCCC
CSc1ccc(Oc2ccc(S(N)(=O)=O)cc2CN(C)C)cc1C
CC(C)c1cccc(C(C)C)c1NC(=O)NS(=O)(=O)c1cc(C(C)(C)O)co1
CCCCOC(=O)CCCCC(=O)OCCCC
CC(C)(O)c1ccc(CNC(=O)c2cccnc2Oc2ccc(F)cc2)cc1
CCCCCCCC(=O)OC
O=C(O)CN(CC(=O)O)CC(=O)O
O=[Si]=O
CCCCCCCCCCCCCCCCO
O=C1NC(=O)C(c2ccccc2)(c2ccccc2)N1
CC(=O)O

AC50, active:
CCN(CC)CCOc1ccc(C(=C(Cl)c2ccccc2)c2ccccc2)cc1 66.2 µM
CN(C)C(=O)NC1(c2ccccc2)CCN(CCC[C@]2(c3ccc(Cl)c(Cl)c3)CCCN(C(=O)c3ccccc3)C2)CC1 20.2 µM
Cc1c(C)c2c(c(C)c1O)CCC(C)(COc1ccc(CC3SC(=O)NC3=O)cc1)O2 (stereo not drawn) 70.9 µM
COc1ccc(OC(F)(F)F)cc1CN[C@H]1CCCN[C@H]1c1ccccc1 78.9 µM
Cc1ccc(-c2cc(C(F)(F)F)nn2-c2ccc(S(N)(=O)=O)cc2)cc1 83.4 µM

read-out: Lipase C (LIPC), LIPC (gene 3990); experiment: LTEA_HepaRG_LIPC: Life Technologies and Expression Analysis (LTEA) Assay for Lipase C (LIPC) using HepaRG (AID 2283514); conditions: mRNA level, 48 h; actives raise or lower the signal
In short: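 HepaRG, 48 h exposure, 8-pt half-log series from 100 uM in 0.5% DMSO, duplicates. Readout: LIPC mRNA by Fluidigm qRT-PCR, housekeeping-normalized (ACTB/GAPDH/POLR2A). Gain or loss fitted bidirectionally against DMSO baseline.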

outcome, inactive:
NC=O
O=C1c2c(O)cccc2Cc2cccc(O)c21
O=C(O)c1cccnc1
CC(=O)[C@@]1(O)CC[C@H]2[C@@H]3CCC4=CC(=O)CC[C@]4(C)[C@H]3CC[C@@]21C
O=Cc1ccccc1C=O
O=C1CCCCC1
CN(C)C(=O)NC1(c2ccccc2)CCN(CCC[C@]2(c3ccc(Cl)c(Cl)c3)CCCN(C(=O)c3ccccc3)C2)CC1
N[C@@H](Cc1c[nH]c2ccccc12)C(=O)O
CCCCCCC(CCCCCCCCCCC(=O)OCC(COC(C)=O)OC(C)=O)OC(C)=O (stereo not drawn)
O=C(O)CC(O)(CC(=O)O)C(=O)O
Cc1ccc(C(C)(C)C)c(O)c1
CCOCCOCCO
CC(N)=O
C=CCCCCCCCCCCCC
CSc1ccc(Oc2ccc(S(N)(=O)=O)cc2CN(C)C)cc1C
CC(C)c1cccc(C(C)C)c1NC(=O)NS(=O)(=O)c1cc(C(C)(C)O)co1
CCCCOC(=O)CCCCC(=O)OCCCC
CC(C)(O)c1ccc(CNC(=O)c2cccnc2Oc2ccc(F)cc2)cc1
CCCCCCCC(=O)OC
O=C(O)CN(CC(=O)O)CC(=O)O
O=[Si]=O
COc1ccc(OC(F)(F)F)cc1CN[C@H]1CCCN[C@H]1c1ccccc1
Cc1ccc(-c2cc(C(F)(F)F)nn2-c2ccc(S(N)(=O)=O)cc2)cc1
CCCCCCCCCCCCCCCCO
O=C1NC(=O)C(c2ccccc2)(c2ccccc2)N1
CC(=O)O

AC50, active:
CCc1nc(N)nc(N)c1-c1ccc(Cl)cc1 68.6 µM
CCN(CC)CCOc1ccc(C(=C(Cl)c2ccccc2)c2ccccc2)cc1 24.1 µM
CCc1cc(C2=C(C(=O)O)N(c3ccccc3C(F)(F)F)S(=O)(=O)c3ccccc32)cc2c1OCO2 80.1 µM
Cc1c(C)c2c(c(C)c1O)CCC(C)(COc1ccc(CC3SC(=O)NC3=O)cc1)O2 (stereo not drawn) 25.1 µM
